Source: the supplement of paper PMC6555819

tested on: LXRb homodimer (NR concentration 270 nM); experiment: PBM binding z-score (relative to random genomic background probes); higher = stronger binding; sequences stand for … in GC…GCGATTGACAGCGTAGAATGAAGG
How it was run: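 Probes were double-stranded and carried 34-nt variable regions with direct-repeat seeds, single-nucleotide variants, half-site ablations and random human genomic background sequences, printed on custom Agilent 4×180K protein-binding microarrays. Arrays were incubated 1 h with ligand-free nuclear receptor dimers in PBS pH 7.4, 2% milk, 0.02% Triton X-100, 1 mM DTT, 0.2 mg/mL BSA and 0.4 mg/ml salmon testes DNA. Antibodies against each partner (one per run) detected binding, and scanned fluorescence was regression-normalized. Binding z-scores use the random background probes as reference.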

Sequence | PBM binding z-score
TCAGACAGGTGAAGGTAACCCAGGTACGCAGTCG | -0.122
CCTTACGGGTCAAGGTTATAACACGGGTGGTACG | 0.254
CAAACTAGGTCACGAAGGGTCAAAGTCGAATGAC | 1.09
GGAACGAGGGCAAAGTCGATAGCATCTGTCGACG | -0.476
TGAATGAGGTTATAAGAACAGGGAACGTTGCAAA | 0.118
CCTAGCAGGCCAGGGTCACTAAAGCATTTCGCTT | -1.37
ATCGAAAGGTCGAGGTGAATATAGAGAAAGGGAA | 0.889
GCATATAGGTAATACAAGGTGAAAGTGCGATTGT | -0.0302
AATACAGGGTCACTAGGCCATAGTAGGTACGAAT | 0.913
GCTTCTAGGTCAACTGATGGTCAGCTAAAGCTCG | 1.06
TCATATAGGTAAATGCTAGGTGACAGTCCGATCT | -0.279
CCTACTGGGCCATTCAGAGGTCATTCATCATATG | 0.909
TCATATAGTTAAAGGTGAAAGTCGAACGATATGA | 0.00404
CCTTACGGGTCACGGACAGGTTATAGCATTTGGA | 0.0189
CCGACTGGGGCATAAGGTTACGATAAGCCAGCCC | -1.42
GCTAGCAGGCCATTTGGCTCACTCAATGACGGGC | -1.31
CCTACTGGGCCAAAGTTCATTGATTCCAATGCTC | 0.0133
ACAGACCGGTGAGTGAAGGTAACTCAGCTGGACG | -0.849
TCTGCTAGGTCAACGACGGTCAGCTAATCTGCTA | 0.156
ACTAGTTGGTCAGTTGAGGTCACACACAATTCGG | 0.939

Sequence | PBM binding z-score
ACTTACGGGTCAACGAGGTTAGAGCACGCGTATA | 0.261
TTACCAAGGTGAGCTAAGGTCGTTGATCCAACTC | -1.12
CGAACGAGGGCATGAGTTGATAGCCAATGCCGAT | -0.821
ATCTCTAGGTAAAAGTTCAGTGGATCCCGAGGAT | 1.11
GCTGCTAGTTCAGGTTGGTCAGCTAACGGGTACG | -0.495
TCATATCGGTAAATGCTAGGTGAAAGTCCGATCT | 0.0158
ATGGAAAGGTCGAGGTGAGTATAGAGAAAGGGAA | 0.956
CGAACTAGGTAATTGACAGGACAGTGAATAGTAA | -0.603
TAGCCCAGGTCATGCGGGCCAGTATAGTGTCGGC | -0.0451
CCTACTGGGCCATCATGTCATTGATATCAACGTT | -0.132
TATACAGGCTCAAAGGCCAGAGTACGAATGTCGA | -0.0867
ATCTCTAGGTAAAGCTAGTTCAGTGAATGCAAAT | 0.196
ATCTCTAGGTAAACATAGTTCAGTGAATGCAAAT | 0.728
CCAGACAGGTGAGAAGGTATCTCAGCCTCGATTA | -0.551
ATCGAGAGGTCGAAGGTGAGTATACCCACCCGAA | -0.284
CCTACTGGACCAAAGGTCATTGATTCCAATGCTC | 2.31
CGTCCAAGGTCAGCAGGCCAGTGAAAGCGACGTG | -0.659
AGAATGACGTTACCAAAGATCAGGGAAACGCTTG | -0.144
TCTGGGAGGACACGAAGGTCAGAGCTTTCCAGAG | -0.86
ATACCAAGGTGATCGTGAGGTCGTTGTTACTAAC | 0.361
